High-throughput results from PubChem.
NCOA2 inhibitor: human SRC2 (NCOA2) inhibition | Q15596 | HEK293 GAL4-SRC2 luciferase reporter, luminescence | inhibition, % at 9 µM | 370,000 tested, 0.17% active | AID 651957;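 active = inhibition above the mean inhibition of all tested compounds plus 3 SD, set per campaign, cut at about 52% in these data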;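 note: 0% = DMSO treated cells and 100% = cells given Gossypol at 36 µM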
NCOA3 inh: inhibitors of human steroid receptor coactivator 3 (SRC3); Q9Y6Q9; HEK293 GAL4-SRC3 luciferase reporter, luminescence; inhibition, % at 3.6 µM; 360,000 tested, 0.17% active; AID 588352;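 active = inhibition above a per-campaign cutoff, the mean of all compounds plus 3 SD, cut at about 60% in these data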;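 note: 0% = DMSO-treated cells and 100% = gossypol-treated cells at 36 µM; higher means less SRC3-driven luciferase light from the GAL4 reporter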
COUP-TFII inh: inhibitors of human COUP-TFII (NR2F2). P24468. HEK293T NGFI-A luciferase reporter, luminescence. inhibition, % at 8.6 µM. 370,000 tested, 0.7% active;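 active = inhibition above a per-plate cutoff, mean inhibition of test wells between control levels plus 3 SD, cut at about 38% in these data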;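 note: cells cotransfected with COUP-TFII expression vector driving the NGFI-A reporter; 0% = median of COUP-TF2 test wells and 100% = reporter-only cells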
GalR3 antag: antagonists of human GalR3; O60755; HEK293 GalR3-CNG cAMP membrane potential fluorescence; galR3 body fused to GalR1 C-terminus; inhibition, % at 3 µM; 360,000 tested, 0.44% active;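 active = inhibition above the screen-wide average plus 3 SD, cut at about 13% in these data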;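 note: forskolin and galanin both at EC90 stimulate the cells; cAMP rise reported by CNG channel membrane potential dye signal; 0% = forskolin plus galanin with DMSO and 100% = forskolin alone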
Target sequence (O60755 1-299 limits assumed): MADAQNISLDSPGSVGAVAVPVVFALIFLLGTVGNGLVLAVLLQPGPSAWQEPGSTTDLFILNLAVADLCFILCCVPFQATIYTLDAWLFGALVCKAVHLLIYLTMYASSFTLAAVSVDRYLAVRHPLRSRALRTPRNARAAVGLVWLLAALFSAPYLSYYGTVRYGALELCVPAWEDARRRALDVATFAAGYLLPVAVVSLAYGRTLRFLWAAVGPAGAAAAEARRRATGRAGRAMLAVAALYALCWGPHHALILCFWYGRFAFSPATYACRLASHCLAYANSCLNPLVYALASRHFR
NCOA1 inh: human NCOA1 inhibition | HEK293 GAL4-SRC1 luciferase reporter, luminescence | inhibition, % at 3.6 µM | AID 588354 | 360,000 tested, 0.12% active;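 active = inhibition above the campaign mean plus 3 SD, with each screening campaign given its own cutoff, cut at about 60% in these data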;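 note: 0% = DMSO treated cells and 100% = gossypol at 36 µM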
NR5A2 inv ag: NR5A2 inverse agonism in reporter assay; 360,000 tested, 0.13% active; HEK293T StAR-luciferase reporter, LRH-1 transfected, 24 h; inhibition, % at 3.6 µM; AID 602396;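 active = inhibition above the mean inhibition of all tested compounds plus 3 SD, cut at about 73% in these data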;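 note: 0% = DMSO wells and 100% = reporter-only cells lacking LRH-1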
VP16 Luc counter: VP16 inhibition counter-screen for COUP-TFII; inhibition, % at 8.5 µM; HEK293 Gal4-VP16 luciferase reporter, luminescence; 2,500 tested, 25% active; shares compounds with COUP-TFII inh; in the data active = inhibition above about 13%
NR2F2 inh conf: confirmation of human COUP-TFII (NR2F2) inhibitors; inhibition, % at 8.5 µM; shares compounds with COUP-TFII inh; 2,500 tested, 45% active; HEK293 NGFI-A luciferase reporter, luminescence; AID 687008;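 active = mean inhibition over three repeats above a set limit taken from the earlier primary screen, cut at about 38% in these data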;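 note: 100% = cells given the luciferase reporter alone without the COUP-TF2 vector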
The depositor's hits bear a star; . = no result given. An excerpt weighted towards active compounds, which were near 1.1% of everything screened.

SMILES	NCOA2 inhibitor	NCOA3 inh	COUP-TFII inh	GalR3 antag	NCOA1 inh	NR5A2 inv ag	VP16 Luc counter	NR2F2 inh conf
COC1=C[C@H](C(=O)NCCOC(C)=O)[C@H](C)[C@@H](c2ccccc2)CC1=O	5	.	-16	.	.	.	.	.
CCOc1ccc(CN(C)C(=O)CCc2ccc(S(=O)(=O)N3CCCCCC3)cc2)cc1	24	25	41*	-4	5	20	1	19
CSc1ccc(CN(C)C(=O)c2cc(S(=O)(=O)NCc3ccccc3)ccc2C)cc1	7	-4	53*	-5	9	18	-5	9
O=C(CCC1CCCN(C(=O)C2CCCC2)C1)NCc1ccc(F)c(F)c1 (stereo not drawn)	-5	-1	-12	-3	-14	-2	.	.
O=C(c1ccoc1)N1CCN(c2cc(-c3ccco3)nc3cc(-c4ccco4)nn23)CC1	.	.	2	.	.	.	.	.
COc1ccc2cc3cc(C(=O)Nc4cc(OC)c(OC)c(OC)c4)oc3nc2c1	24	45	50*	-5	63*	46	-6	19
COc1ccc(Cn2cc(CN3[C@H](Cc4ccccc4)COc4cc(Br)ccc4S3(=O)=O)nn2)cc1	-5	.	-9	.	.	.	.	.
CCN(CC)c1ncnc2c1[nH]c1ccccc12	-5	-6	2	-5	9	11	.	.
Cc1cc(C(=O)COC(=O)C2=NNC(=O)CC2)c(C)n1-c1ccccc1	25	-2	1	-5	-19	1	.	.
O=C(c1ccc(Oc2ccc([N+](=O)[O-])cc2)cc1)N1CCCCCC1	8	6	47*	-9	15	1	-5	14
CC(C)CN1C(=O)C[C@@]2(C(=O)N(C)c3ccc(NC(=O)c4cc(F)ccc4F)cc32)C1c1ccccc1 (stereo partly drawn)	-7	.	-14	.	.	.	.	.
O=C(/C=C/c1ccc([N+](=O)[O-])cc1)c1ccccc(=O)c1O	-33	37	43*	-3	1	0	10	59*
Cc1ccc(C)c(C(=O)OCC(=O)Nc2cccc(S(=O)(=O)N3CCCCC3)c2)c1	11	2	43*	-8	-2	2	3	30
CCNC(=O)C1(C)CCCN(C(=O)c2ccc3c(c2)C(C)(C)CCC3(C)C)C1 (stereo not drawn)	11	14	39*	-6	24	16	-6	31
CC(C)(C)c1ccc(C(=O)O/N=C(\N)c2ccccc2)cc1	80*	82*	86*	-10	82*	69	66*	91*
O=C(NCCc1cccc(Cl)c1)c1ccc(OC2CCN(Cc3ccccn3)CC2)cc1	37	28	61*	1	51	29	-38	40*
O=C(/C=C/c1cccnc1)/C=C/c1cccnc1	52*	-12	59*	-6	-51	37	38*	20
Cc1c(C)c2ccc(OCC(=O)Nc3ccccn3)c(C)c2oc1=O	69*	81*	78*	-7	74*	76*	82*	98*
Cc1oc(-c2ccc3c(c2)OCCO3)cc1C(=O)O	74*	29	52*	-1	18	14	-124	10
CC1CCCC=CC2CC(OC(=O)CN(C)C)CC2C(O)C=CC(=O)O1 (stereo not drawn)	3	51	51*	0	0	37	16*	16
N#Cc1cc(F)cc(OC[C@@H](O)CN2CCC(C(O)(c3ccccc3)c3ccccc3)CC2)c1	-9	.	-16	.	.	.	.	.
Cc1cc(C(=O)CSc2nnc3ccccn23)c(C)n1-c1ccccc1	46	66*	40*	8	59	58	5	57*
COC(=O)[C@]12C=CCN1[C@@H](c1ccc(OC)c(OC)c1)c1c(c3ccccc3n1S(=O)(=O)c1ccc(C)cc1)C2	2	.	12	.	.	.	.	.
COc1ccccc1CC(=O)Nc1cccc(S(=O)(=O)N2CCOCC2)c1	8	23	3	-3	4	-14	.	.
CC(C)[C@@H]1CC[C@@H](C)C[C@H]1OC(=O)C[n+]1cc(-c2ccc(Cl)cc2)n2c1CCCCC2	9	37	24	-6	11	23	.	.
SMILES	NCOA2 inhibitor	NCOA3 inh	COUP-TFII inh	GalR3 antag	NCOA1 inh	NR5A2 inv ag	VP16 Luc counter	NR2F2 inh conf
Cc1cc(C)cc(C(=O)NC(=S)Nc2ccc(-c3cc4ccccc4oc3=O)cc2)c1	46	26	39*	-1	14	10	18*	24
CCc1ccc(/C=C2\SC(=S)N(CCC(=O)Nc3cc(C)on3)C2=O)cc1	48	19	10	-2	11	3	.	.
Cc1ccc(S(=O)(=O)N2CCOCC2)cc1C(=O)Nc1ccc(N2CCCCCC2)cc1	-10	-22	40*	-2	1	-16	-33	14
CCCCn1c(CN(C)Cc2ccccc2)nc2c1c(=O)n(C)c(=O)n2C	-3	31	40*	-5	2	25	-2	23
COc1ccc(C[N+]2=C(N)NC3=C4CCCCC4n4c(=O)n(-c5ccccc5)c(=O)n4C3C2)c(OC)c1 (stereo not drawn)	15	.	1	.	.	.	.	.
O=C(Nc1cccc(C(F)(F)F)c1)c1ccc2sc([C@H]3C[C@H](O)[C@@H](CO)O3)nc2c1	-7	13	58*	-4	15	12	3	24
COc1ccc(CC(=O)Nc2cccc(-c3nnc(-c4ccc(C)cc4)o3)c2)cc1OC	-11	0	-1	2	-7	8	.	.
O=C(c1cc2nc(-c3ccc(F)cc3)cc(C(F)(F)F)n2n1)N1CCCCC1c1cccnc1 (stereo not drawn)	10	27	41*	0	13	10	9	57*
Cn1c(=O)oc2cc(S(=O)(=O)NCc3ccncc3)ccc21	24	-1	44*	-3	14	26	-8	-4
CSc1cccc(NS(=O)(=O)c2ccc3c(c2)CCN3C(C)=O)c1	24	23	45*	-11	19	9	6	48*
Cc1ccc(C(=O)O/N=C(\N)c2ccccn2)cc1	57*	-62	57*	2	-22	-16	-157	-110
O=S(Cc1ccc(Br)cc1)Cc1nnc(SCc2ccc(Cl)cc2)n1-c1ccccc1 (stereo not drawn)	10	27	45*	-8	14	33	2	28
CC1=CC(=O)C(C(C)C)=C/C1=N\OS(=O)(=O)c1ccccc1	.	.	82*	.	.	.	6	13
Cc1nnsc1NC(=O)OCc1ccc(C(C)(C)C)cc1	26	19	56*	36*	6	39	-8	38*
C=C1C(=O)O[C@H]2C[C@H]1[C@@H](OC(C)=O)C/C(C)=C/CC/C(C)=C\CC[C@]2(C)O	44	72*	40*	-1	33	41	32*	38*
O=C(CN(Cc1ccco1)C(=O)Cn1nnc(-c2ccc(F)cc2)n1)NC1CCCC1	1	-5	5	3	11	14	.	.
COc1cccc(C(C)(O)c2nc(-c3ccc(S(C)(=O)=O)cc3)cs2)c1 (stereo not drawn)	9	13	40*	-6	10	43	3	5
CC(Oc1ccc(Br)cc1Cl)C(=O)Nc1ccncc1 (stereo not drawn)	13	20	45*	-15	3	19	6	30
